In the library only some 2.7% were active in any assay of this set; here they are far more common.
HEK293 tox = qHTS of GLP-1 Receptor Inverse Agonists: Cytotox Screen; HEK293 cAMP-luciferase reporter cells, luminescence, 24 h; Potency, µM (doses to about 38.3 µM), without a hit: top-dose activity change, negative = inhibition, most hits filed as inhibitors; actives 0.13% (n = 410,000);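 further: loss of luciferase light is scored as toxicity; on the % scale 0 is the no-effect control and ±100 the full control effect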
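Here, cytotoxicity is scored as loss of luminescence. The MLSMR collection was tested on cells seeded in medium containing 10% Nu serum, with a 24 hr compound exposure preceded by 12 hours of culture.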
TrxR1 inh = qHTS Assay for Inhibitors of Mammalian Selenoprotein Thioredoxin Reductase 1 (TrxR1): qHTS | recombinant rTrxR1, NADPH fluorescence consumption, selenite substrate | AID 588453, 2011 | Thioredoxin reductase 1, cytoplasmic (Rattus norvegicus), O89049 | actives 1% (n = 390,000) | Potency, µM (titrated, usually from 114 µM), for inactives: top-dose activity change, negative = inhibition, actives largely listed as inhibitors; further: on the % scale 0 is the no-effect control and ±100 the full control effect; nearly all actives have a fitted effect of over 65% in size
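Rat TrxR1 (90 nM in the dispensed reagent) was pre-reduced with 400 uM NADPH for 5 min at room temperature, then incubated with compound for 15 min. After 400 uM selenite was added, NADPH fluorescence (Ex 340/Em 450 nm) was followed for 8 min.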
mIDH1 inhibitor = qHTS for Inhibitors of mutant isocitrate dehydrogenase 1 (IDH1): qHTS; Isocitrate dehydrogenase [NADP] cytoplasmic (Homo sapiens), O75874; actives 0.093% (n = 390,000); IDH1-R132H enzyme, NADPH consumption, diaphorase/resazurin fluorescence; Potency, µM (doses to about 76.6 µM), for the others: at the top dose activity change, negative = inhibition, hits mostly inhibitors; further: on the % scale 0 is the no-effect control and ±100 the full control effect; nearly all actives have a fitted effect of over 65% in size
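IDH1-R132H (0.5 ug/mL) preincubated 30 min with compound, then NADPH (0.016 mM) and alpha-KG (2 mM) added; 80 min at RT, pH 7.5. Remaining NADPH coupled via diaphorase/resazurin to fluorescence (540/590 nm); concentration-response curves normalized to no-enzyme control.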
GLP1R inv ag = qHTS of GLP-1 Receptor Inverse Agonists (Inhibition Mode); Glucagon-like peptide 1 receptor (Homo sapiens), P43220; Potency, µM (top dose mostly 38.3 µM), for inactives: at the top dose activity change, negative = inhibition, hits mostly inhibitors; AID 624417, 2012; actives 1.6% (n = 410,000); HEK293 GLP-1R CRE-luciferase, luminescence, 24 h; GLP-1R form is constitutively active; further: on the % scale 0 is the no-effect control and ±100 the full control effect; nearly all actives have a fitted effect of over 55% in size
Target sequence (P43220 whole entry, looked up): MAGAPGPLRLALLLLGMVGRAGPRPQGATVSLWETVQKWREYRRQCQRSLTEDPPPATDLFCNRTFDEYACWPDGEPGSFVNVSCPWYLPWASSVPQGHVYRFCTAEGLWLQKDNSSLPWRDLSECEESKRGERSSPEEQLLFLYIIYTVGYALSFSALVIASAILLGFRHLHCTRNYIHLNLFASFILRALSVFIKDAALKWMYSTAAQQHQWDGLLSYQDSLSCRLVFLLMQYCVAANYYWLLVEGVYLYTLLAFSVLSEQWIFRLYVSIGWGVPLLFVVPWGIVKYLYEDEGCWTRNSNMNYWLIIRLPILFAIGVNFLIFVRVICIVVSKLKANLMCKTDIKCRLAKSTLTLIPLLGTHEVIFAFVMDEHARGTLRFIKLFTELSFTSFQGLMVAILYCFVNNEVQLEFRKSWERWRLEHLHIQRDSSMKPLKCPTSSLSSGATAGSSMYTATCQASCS
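Inverse agonism was detected as reduced cAMP-driven luciferase luminescence after 24 h compound treatment. The cells were HEK293 clones expressing constitutively active human GLP-1R with the reporter. Reporter-only and GPR119 cell lines served as counterscreen controls.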
TrxR1 substrate = qHTS Assay for Substrates of Mammalian Selenoprotein Thioredoxin Reductase 1 (TrxR1): qHTS | actives 0.01% (n = 390,000) | Thioredoxin reductase 1, cytoplasmic (Rattus norvegicus), O89049 | Potency, µM (titrated, usually from 114 µM), for inactives: top-dose activity change, negative = substrate turnover | purified TrxR1 substrate turnover, NADPH consumption readout; further: on the % scale 0 is the no-effect control and ±100 the full control effect; nearly all actives have a fitted effect of over 50% in size
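Rat TrxR1, dispensed at 90 nM, was prereduced with 400 uM NADPH (final) for 5 min at ~22 deg C, then incubated with compound 15 min before 400 uM selenite. A first-read NADPH fluorescence drop versus no-compound background flagged substrates.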
GLP-1R agonist = qHTS of GLP-1 Receptor Agonists; Glucagon-like peptide 1 receptor (Homo sapiens), P43220; AID 624172, 2012; HEK293 GLP-1R CRE-luciferase, luminescence, 4-6 h; cells express a hypersensitive GLP-1R form; actives 0.007% (n = 380,000); Potency, µM (doses to about 45.6 µM), for inactives: at the top dose activation, actives largely listed as activators; further: % of control where 0% means no effect
* = called active by the depositor; i = inactive; ? = inconclusive; . = no result shown; [ ] = dose if it differs, or a comment. The call rests on the fitted dose curve; in most records, active means well fitted curve in the direction sought with a large enough effect; inconclusive means small, poorly fitted or top-dose-only effect, or another doubt; inactive means no such curve, though single readings can be large; an effect the other way counts as inactive or inconclusive. Potency means the concentration at half of the fitted maximal effect.

SMILES | HEK293 tox | TrxR1 inh | mIDH1 inhibitor | GLP1R inv ag | TrxR1 substrate | GLP-1R agonist
CCNC(=O)c1ccc(C)c(-n2c(C)nc3cccnc32)c1 | -2% | 3% | 2% | 2% | 3% | .
CCCc1cc(=O)oc2c(CN3CCN(C)CC3)c(O)c(Cl)cc12 | 269% | 40µM* | 6% | 7% | i | -5%
CCOc1ccc(N(C)S(=O)(=O)c2ccc(C)c(C(=O)NCCc3ccc(OC)cc3)c2)cc1 | -5% | 12%[57.1 µM] | 1% | 10µM* | 7%[57.1 µM] | -2%
Cc1ccc(S(=O)(=O)NC2c3cccc4cccc(c34)C2Sc2nncn2C)cc1 (configuration not stated) | 1% | 17% | 8% | 13% | 5% | 3%
CC(NC(=O)/C(C#N)=C/c1ccc(Cl)c([N+](=O)[O-])c1)c1ccccc1 (configuration not stated) | -13% | 40µM* | -3% | ? | -5% | -7%
CS(=O)(=O)c1ccc(C(=O)Nc2ccc(N3CCOCC3)cc2)c(Cl)c1 | -3% | 13%[57.1 µM] | 9% | 19% | 0%[57.1 µM] | -1%
Cc1cccc(N2CCN(C(=O)c3c(C)oc4ncnc(N5CCCCC5)c34)CC2)c1C | -5% | 3% | -15% | ? | -11% | .
Cc1c(NP(=O)(c2ccc(Br)cc2)c2ccc(Br)cc2)c(=O)n(-c2ccccc2)n1C | -15% | -2%[57.1 µM] | -7% | 11µM* | -2%[57.1 µM] | 11%
Cc1cc(=O)oc2c3c(ccc12)OCN(Cc1ccc(Cl)cc1)C3 | 153% | 20µM* | -13% | 10% | 916% | .
Cc1cc(NC(=O)c2cccn2-c2nnc(N3CCCCC3)s2)ccc1Br | -11% | 27%[57.1 µM] | 17% | 10µM* | 7%[57.1 µM] | .
Cc1cc(C)c(CN2CCN(C(=O)Cn3cnc4c(OCc5ccccc5)ncnc43)CC2)c(C)c1 | -11% | 14% | 3% | 6.3µM* | -1% | 0%
CC(=O)OCC1=C(C(=O)OC(C)(C)C)N2C(=O)[C@@H](NC(=O)Cc3ccccc3)[C@H]2SC1 | 0% | 6.3µM* | 10% | 14% | 3% | 5%
Cc1cccc(OCC(=O)NCc2ccccc2)c1 | 8% | 10%[57.1 µM] | 2% | -5% | 13%[57.1 µM] | 4%
CN(C)c1ccc(-c2ccc3ccccc3n2)cc1 | . | ? | . | . | 86% | .
COc1cc2oc(=O)c(CC(=O)N3CCCCC3)c(C)c2cc1OC | 0% | 16µM* | 17% | 0% | 782% | .
CCOC(=O)N1CCN(C(=O)CN(c2cccc(Cl)c2)S(=O)(=O)c2ccccc2)CC1 | 1% | -26% | -1% | -3% | -10% | 0%
Cn1cc(S(=O)(=O)N2CCOCC2)cc1C(=O)Nc1ccc(Cl)c(C(F)(F)F)c1 | -3% | 23% | -12% | ? | -3% | .
O=C(COc1ccccc1F)OCc1cc(=O)n2nc(-c3cccs3)sc2n1 | 3% | 13%[57.1 µM] | 5% | 5% | 0%[57.1 µM] | .
O=C1CC(=C(c2ccccc2)c2ccccc2)C(=O)N1CCCCN1CCN(c2ccccc2)CC1 | ? | 66%[0.457 µM] | 6% | 1.3µM* | -11% | -1%
CC(C)(C)NC(=O)CSc1nc2ccccc2n1-c1ccccc1 | 4% | 23%[57.1 µM] | 1% | 10µM* | 6%[57.1 µM] | 7%
Cc1ccc(C(=O)Nc2ccc3ccccc3c2)cc1 | -13% | 23% | -1% | 5µM* | 3% | 0%
COc1ccc(N(C)S(=O)(=O)c2cccc(C(=O)N3CCN(Cc4ccc5c(c4)OCO5)CC3)c2)cc1 | 2% | -31% | 4% | ? | -17% | 3%

High-throughput results as filed in PubChem.
